The list is not random: actives were taken first. Their share in the collection is about 1.8%.
PAD4 FP inh – human PAD4 inhibitors, primary screen, biochemical, fluorescence polarization, 1536-well format | Protein-arginine deiminase type-4 (Homo sapiens), Q9UM07 | recombinant PAD4, RCA probe fluorescence polarization | inhibition, % at 6.36 µM | 0.41% of 330,000 active;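 active = percent inhibition above a cutoff equal to the mean of all tested compounds plus 3 SD, cut at about 15% in these data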;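 note: 0% = PAD4 with RCA probe and DMSO and 100% = probe without PAD4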
LYPLA1 counter – LYPLA1 inhibitors, primary screen, counter-screen for PME1 inhibitor project, biochemical, fluorescence polarization, FP-Rh probe ABPP | recombinant LYPLA1 | inhibition, % at 5.9 µM | 0.16% of 320,000 active | AID 2174, 2009;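 active = inhibition above the mean of all tested compounds plus 3 SD, set per campaign, cut at about 14% in these data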;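 note: inhibitors block serine hydrolase probe labeling of LYPLA1 so polarization falls; 0% = enzyme with DMSO and 100% = wells lacking LYPLA1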
GSTO1 inh – inhibitors of recombinant GSTO1, primary screen, counter-screen for RBBP9 inhibitor project, biochemical, fluorescence polarization. Glutathione S-transferase omega-1 (Homo sapiens), P78417. activity-based probe fluorescence polarization. inhibition, % at 5.96 µM. 1.1% of 300,000 active;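 active = inhibition above the campaign mean inhibition plus 3 SD, cut at about 35% in these data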;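 note: 0% = GSTO1-1 with DMSO and 100% = wells lacking GSTO1-1 enzyme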
Target sequence (P78417 whole entry, looked up): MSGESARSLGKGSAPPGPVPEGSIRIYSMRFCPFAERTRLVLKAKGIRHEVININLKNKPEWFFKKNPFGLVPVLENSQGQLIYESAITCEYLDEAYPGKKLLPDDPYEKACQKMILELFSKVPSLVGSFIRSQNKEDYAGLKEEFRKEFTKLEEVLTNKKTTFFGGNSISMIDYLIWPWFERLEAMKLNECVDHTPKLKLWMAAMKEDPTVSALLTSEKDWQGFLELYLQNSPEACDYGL
PME-1 inh – PME-1 inhibitors via competitive probe labeling, primary screen, biochemical, fluorescence polarization, FP-Rh probe, HTS; inhibition, % at 5.9 µM; recombinant PME-1; Protein phosphatase methylesterase 1 (Homo sapiens), Q9Y570; 0.53% of 320,000 active;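 active = inhibition above the campaign mean of all compounds plus 3 SD, cut at about 26% in these data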;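 note: competitive labeling of PME-1 active site by serine hydrolase directed probe; 0% = PME-1 with DMSO and 100% = wells lacking PME-1 enzyme; inhibitors block probe labeling so polarization falls and inhibition rises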
Target sequence (Q9Y570 whole entry, looked up): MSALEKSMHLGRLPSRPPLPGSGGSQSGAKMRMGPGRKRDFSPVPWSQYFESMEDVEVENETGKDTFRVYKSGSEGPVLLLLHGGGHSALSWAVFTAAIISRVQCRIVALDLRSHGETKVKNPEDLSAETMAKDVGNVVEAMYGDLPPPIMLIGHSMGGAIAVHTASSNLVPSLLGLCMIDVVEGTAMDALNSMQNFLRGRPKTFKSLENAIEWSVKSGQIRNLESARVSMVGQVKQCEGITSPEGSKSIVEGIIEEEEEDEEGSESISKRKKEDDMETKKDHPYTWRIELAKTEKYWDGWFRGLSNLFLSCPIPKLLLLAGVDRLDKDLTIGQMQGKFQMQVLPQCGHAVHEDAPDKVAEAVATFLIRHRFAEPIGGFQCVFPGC
LYPLA2 counter – LYPLA2 inhibitors, primary screen, counter-screen for PME1 inhibitor project, biochemical, fluorescence polarization, FP-Rh probe ABPP; Acyl-protein thioesterase 2 (Homo sapiens), O95372; recombinant LYPLA2; inhibition, % at 5.9 µM; 0.38% of 320,000 active; AID 2177, 2009;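 active = inhibition above the screen-wide mean plus 3 SD, limit set per campaign, cut at about 26% in these data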;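 note: 0% = LYPLA2 with DMSO and 100% = wells lacking LYPLA2 enzyme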
Fam108B inh – mouse Fam108B serine hydrolase inhibitors, primary screen, counter-screen for RBBP9 inhibitor project, biochemical, fluorescence polarization; AID 1947, 2009; recombinant Fam108B, FP-Rh probe fluorescence polarization; 0.33% of 300,000 active; inhibition, % at 9.51 µM;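 active = inhibition above the screen mean inhibition plus 3 SD, computed separately per campaign, cut at about 18% in these data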;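 note: inhibitors lower polarization as less probe binds the enzyme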
GSTO1 inh conf – GSTO1 inhibitor hit confirmation, counter-screen for RBBP9 inhibitor project, biochemical, fluorescence polarization, triplicate. inhibition, % at 5.96 µM. 54% of 2,400 active. recombinant GSTO1, probe fluorescence polarization. AID 2176, 2009. shares compounds with GSTO1 inh;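 active = inhibition above the primary screen's cutoff, its mean inhibition plus 3 SD, cut at about 35% in these data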;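 note: loss of polarization as inhibitors block binding of rhodamine sulfonate ester activity probe; 0% = GSTO1 with DMSO and 100% = wells lacking GSTO1 enzyme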
GSTO1 ABPP inh – inhibitors of purified human GSTO1, late-stage follow-up, biochemical, gel ABPP, SE-Rh probe, percent inhibition. shares compounds with GSTO1 inh. recombinant GSTO1, gel ABPP SE-Rh probe fluorescence. inhibition, % at 1 µM. 30% of 130 active;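 active = inhibition of the enzyme GSTO1 above about 75%, limit read from the data; inactive = inhibition below that limit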
* hit, by the source's call.

Screening Cc1cc(=O)oc2cc(NC(=O)c3ccccc3OC(F)F)ccc12 returned PAD4 FP inh -2.2, LYPLA1 counter 4.3, GSTO1 inh -6.7, PME-1 inh -2.1, LYPLA2 counter -1.5 and Fam108B inh -2.1.
Cc1ccc(Cl)cc1NC(=O)CN1C(=O)COc2ccc(S(=O)(=O)N3CCOCC3)cc21 was read as PAD4 FP inh 2.8, LYPLA1 counter 0.8, GSTO1 inh 1.2, PME-1 inh -0.1, LYPLA2 counter 6.5 and Fam108B inh -0.3.
COC/C=C/C1=CC2=CC(=O)C(C)(OC(=O)c3cnc4ccccc4n3)C(=O)C2=CN1c1ccccc1 (centres undefined) was read as PAD4 FP inh -0.9, LYPLA1 counter 0.9, GSTO1 inh 37.7*, PME-1 inh 7.9, LYPLA2 counter 2.9, Fam108B inh 1.2 and GSTO1 inh conf 3.5.
For CCc1nnc(N/N=C/c2cc(Br)c(O)cc2O)n1N the results were PAD4 FP inh 37.2*, LYPLA1 counter 0.3, GSTO1 inh 67.7*, PME-1 inh -3.3, LYPLA2 counter 4.7, Fam108B inh 3.6 and GSTO1 inh conf 12.8.
For O=C(CSc1nc(C2CC2)nc2ccccc12)N1CCCCC1 the results were PAD4 FP inh 4.0, LYPLA1 counter -4.8, GSTO1 inh -28.6, PME-1 inh -7.1, LYPLA2 counter 3.0 and Fam108B inh -1.1.
For COc1ccc(CN(CCC(c2ccccc2)c2ccc(OC(C)C)cc2)C(=O)CCl)cc1OC (centres undefined) the results were PAD4 FP inh 11.0, LYPLA1 counter -0.5, GSTO1 inh 78.3*, PME-1 inh -3.7, LYPLA2 counter 14.7, Fam108B inh -2.6, GSTO1 inh conf 90.1* and GSTO1 ABPP inh 90.0*.
CCN(CC)c1ccc(N=Cc2ccc([N+](=O)[O-])o2)cc1 was read as PAD4 FP inh 8.4, LYPLA1 counter -3.4, GSTO1 inh 72.7*, PME-1 inh 9.6, LYPLA2 counter 6.5, Fam108B inh 11.4 and GSTO1 inh conf 9.9.
For COC(=O)CCSc1cc(NCCOC(C)=O)c([N+](=O)[O-])c2nonc12 the results were PAD4 FP inh -10.6, LYPLA1 counter -1.7, GSTO1 inh 4.1, PME-1 inh 5.2, LYPLA2 counter -4.1 and Fam108B inh 2.7.
`c1ccc(-c2cc(NCCN3CCCCC3)c3ccccc3n2)cc1` gave PAD4 FP inh 5.3, LYPLA1 counter -4.1, GSTO1 inh -0.1, PME-1 inh 3.0, LYPLA2 counter -1.6 and Fam108B inh -0.8.
Cc1ccc(S(=O)(=O)/N=C2/C=C(C3C(=O)CC(C)(C)CC3=O)C(=O)c3ccccc32)cc1 was read as PAD4 FP inh -1.5, LYPLA1 counter -2.0, GSTO1 inh 61.0*, PME-1 inh 12.3, LYPLA2 counter 4.3, Fam108B inh -1.9 and GSTO1 inh conf 10.9.
For Nc1ccc2nn(-c3cccc4ccccc34)nc2c1 the results were PAD4 FP inh 2.3, LYPLA1 counter -11.3, GSTO1 inh 60.9*, PME-1 inh 7.6, LYPLA2 counter -13.8, Fam108B inh 6.7 and GSTO1 inh conf 6.6.
`CCc1ccc2c(c1)c(N=NC1=NC(=O)CS1)c(O)n2CC` gave PAD4 FP inh -1.4, LYPLA1 counter -1.0, GSTO1 inh -49.3, PME-1 inh 4.9, LYPLA2 counter -0.9 and Fam108B inh 6.3.
O=C1CC(C(=O)N2CCCc3ccccc32)CN1c1ccc(Cl)cc1 (centres undefined) was read as PAD4 FP inh -6.4, LYPLA1 counter -5.2, GSTO1 inh 3.4, PME-1 inh 4.6, LYPLA2 counter -5.7 and Fam108B inh -3.5.
For O=C(NNC(=O)C(Cl)Cl)c1cnn(-c2ccccc2)c1C(F)(F)F the results were PAD4 FP inh 1.4, LYPLA1 counter 1.4, GSTO1 inh 48.7*, PME-1 inh 4.4, LYPLA2 counter 4.0, Fam108B inh 1.3 and GSTO1 inh conf 29.3.
Screening COc1ccc2[nH]cc(C(=O)CCl)c2c1 returned PAD4 FP inh 4.3, LYPLA1 counter 1.6, GSTO1 inh 83.4*, PME-1 inh -0.2, LYPLA2 counter 4.2, Fam108B inh 5.9 and GSTO1 inh conf 100.2*.
O=C(CCCn1c(=O)[nH]c2ccsc2c1=O)N1CCCCC1 was read as PAD4 FP inh -5.7, LYPLA1 counter 3.2, GSTO1 inh 10.0, PME-1 inh 1.9, LYPLA2 counter 1.5 and Fam108B inh -1.7.
Screening CCCCCCCC(=O)Oc1ccc(C(=O)Nc2cc(C)on2)cc1 returned PAD4 FP inh -0.7, LYPLA1 counter 3.9, GSTO1 inh -5.0, PME-1 inh -3.3, LYPLA2 counter 2.4 and Fam108B inh 3.4.
For Cc1ccc(N(CCC#N)C(=O)CCl)cc1C the results were PAD4 FP inh 9.3, LYPLA1 counter -0.2, GSTO1 inh 93.4*, PME-1 inh 8.7, LYPLA2 counter 9.2, Fam108B inh -2.8, GSTO1 inh conf 90.1* and GSTO1 ABPP inh 18.0.
N/C(=C\C(=O)c1cc(Cl)ccc1O)C(Cl)(Cl)Cl was read as PAD4 FP inh -2.3, LYPLA1 counter 1.2, GSTO1 inh 65.2*, PME-1 inh -2.0, LYPLA2 counter 4.9, Fam108B inh -1.4 and GSTO1 inh conf 77.1*.
`CC(C)Oc1ccc(N2CC(C(=O)Nc3ccccc3C(=O)NC3CC3)CC2=O)cc1` (centres undefined) gave PAD4 FP inh 2.8, LYPLA1 counter 0.6, GSTO1 inh 13.4, PME-1 inh -4.4, LYPLA2 counter 1.0 and Fam108B inh -2.8.
For CC1=CC(=Nc2c(C)n(C)n(-c3ccccc3)c2=O)C=CC1=O the results were PAD4 FP inh 8.4, LYPLA1 counter 13.3, GSTO1 inh 74.2*, PME-1 inh 10.2, LYPLA2 counter 11.0, Fam108B inh 4.5 and GSTO1 inh conf 40.7*.
CCOc1ccc(CNc2ccc(N3CCCC3)cc2)cc1 was read as PAD4 FP inh -2.9, LYPLA1 counter -0.1, GSTO1 inh 66.2*, PME-1 inh 2.2, LYPLA2 counter 4.0, Fam108B inh 1.9 and GSTO1 inh conf 55.4*.

Assay outcomes from PubChem.
